Screens deposited in PubChem by National Center for Advancing Translational Sciences (NCATS).
Hits are enriched below; roughly 3.4% of the tested compounds scored in any of these assays.
IMPase Li inh – qHTS Assay for Identifying the Cell-Membrane Permeable IMPase Inhibitors: Potentiation with Lithium; CHO-M1 cells, IP1 TR-FRET (IP-One), carbachol + lithium; Potency, µM (highest dose often 59.4 µM), for the others: top-dose activity, negative = IMPase inhibition, actives largely listed as inhibitors; 210,000 tested, 0.35% active; AID 1457, 2008;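 also: IP1 builds up when IMPase is blocked and the TR-FRET signal falls; potency is read from the fitted curve at half-maximal effect; plate controls were basal vehicle for no effect and high inhibitor control for full effect; nearly all actives have a fitted effect of over 50% in size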
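Readout is a homogeneous TR-FRET IP1 immunoassay (Ex 320, Em 665 and 620), where raised cytosolic IP1 lowers signal. Cells were CHO-M1 treated 30 min at 37C with test compounds plus a little lithium; AC50 values came from Hill-equation fitting.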
IMPase inh – qHTS Assay for Identifying the Cell-Membrane Permeable IMPase Inhibitors; Inositol monophosphatase 1 (Rattus norvegicus), P97697; CHO-M1 cells, IP1 accumulation, HTRF TR-FRET ratio; inhibition (IP1 accumulation), % at 46.1 µM; 120,000 tested, under 10 active; active = well fitted curve in the direction sought with a large enough effect in the signal ratio, not every such curve was filed as active; inconclusive = small, poorly fitted or top-dose-only effect, or a change in a side signal; inactive = no such curve, though single readings can be large or run the other way; the % refers to the signal ratio;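 also: cells stimulated with carbachol in lithium chloride buffer; plate controls were DMSO basal wells for no effect and reference inhibitor wells for full effect; higher means more IMPase inhibition seen as more IP1 and lower FRET ratio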
Target sequence (P97697 whole entry, looked up): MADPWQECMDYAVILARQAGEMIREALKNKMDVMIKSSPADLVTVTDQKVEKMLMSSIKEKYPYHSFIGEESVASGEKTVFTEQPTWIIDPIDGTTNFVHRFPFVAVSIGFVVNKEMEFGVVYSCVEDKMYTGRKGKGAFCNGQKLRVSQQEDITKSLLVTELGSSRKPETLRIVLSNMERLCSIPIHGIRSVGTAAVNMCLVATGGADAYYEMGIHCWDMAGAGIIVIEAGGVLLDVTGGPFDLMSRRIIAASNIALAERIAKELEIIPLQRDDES
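Elevated IP1 in lysates lowers TR-FRET signal (665/620 ratio and 620 channel reported). Cells were CHO-M1, given carbachol (50 uM as added) plus 50mM LiCl, pH 7.4, 30 min, 37C; compounds titrated up to 46 uM; AC50 by Hill equation.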
PNC assembly inh – High Content Assay for Compounds that inhibit the Assembly of the Perinucleolar Compartment; PC3M PTB-GFP, PNC prevalence imaging, 16 h; hits give low values; activity change (PNC), negative = inhibition, % at 10 µM; 140,000 tested, 3.1% active; AID 2417, 2010;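 active = readout at or below -70, meaning at least 70% loss of cells showing the perinucleolar compartment, a nuclear body marking cancer cells; inconclusive = readout between -30 and a set limit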;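 also: plate controls were DMSO wells for no effect and camptothecin positive control wells for full effect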
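PC3M cells stably expressing PTB-GFP, 750–1000 cells/well, treated 16 h at 37 °C with compound (23 nl of library stock), in duplicate. After paraformaldehyde fixation and Hoechst stain, imaged at 20x; PNC prevalence scored by image analysis.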
HTT cytoprotect – qHTS Multiplex Assay to Identify Dual Action Probes in a Cell Model of Huntington: Cytoprotection (ATP); PC12 HTT-Q103 induced, cytoprotection, ATP luminescence, 40 h; Potency, µM (highest dose often 56.4 µM), for inactives: cytoprotection (ATP increase), actives largely listed as activators; 230,000 tested, 0.14% active; AID 1471, 2008; also: potency is read from the fitted curve at half-maximal effect; % of control where 0% means no effect; nearly all actives have a fitted effect of over 45% in size
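Cells were plated at 1500 per well in phenol red-free DMEM with 5% equine and 5% calf serum. Tebufenozide (100 nM final) and compounds were added, then ATPlite reagent, and luminescence was read.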
NPSR antagonist – qHTS Assay for Antagonists of the Neuropeptide S Receptor: cAMP Signal Transduction | Q6W5P4 | CHO-NPSR cells, cAMP TR-FRET, antagonist mode | Potency, µM (top dose mostly 38.3 µM), inactives show at the top dose activity change, negative = inhibition, actives largely listed as inhibitors | 220,000 tested, 1% active; also: potency is read from the fitted curve at half-maximal effect; % is scaled to controls: 0 for no effect and ±100 for the full control effect; nearly all actives have a fitted effect of over 50% in size
HTT aggregate – qHTS Multiplex Assay to Identify Dual Action Probes in a Cell Model of Huntington: Aggregate Formation (GFP). PC12 HttQ103-GFP aggregates, Acumen cytometry, 40 h. Potency, µM (highest dose often 46.1 µM), without a hit: at the highest dose activity change, negative = inhibition, usual class: inhibitors. 220,000 tested, 1.1% active. AID 1688, 2009; also: potency is read from the fitted curve at half-maximal effect; % is scaled to controls: 0 for no effect and ±100 for the full control effect; nearly all actives have a fitted effect of over 60% in size
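Steps: seed 1500 PC12 HTTQ103-GFP cells/well; add tebufenozide, 100 nM final; add compound titration; add ATPLite reagent; quantify GFP aggregates by laser scanning cytometry.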
* hit, by the source's call; u = inconclusive; x = no result given; [ ] = another dose, or the depositor's remark. Unless noted, calls follow the shape of the dose curve; as a rule, active = well fitted curve in the direction sought with a large enough effect; inconclusive = small, poorly fitted or top-dose-only effect, or another doubt; inactive = no such curve, though single readings can be large; an effect the other way counts as inactive or inconclusive.

SMILES	IMPase Li inh	IMPase inh	PNC assembly inh	HTT cytoprotect	NPSR antagonist	HTT aggregate
Cc1ccc2[nH]c(=O)c(C(c3nnnn3C3CCCC3)N3CCCc4ccccc43)cc2c1 (stereo not drawn)	-6.0%	2.1	24.3	9.0%[10 µM]	3.6%[46.1 µM]	35.5µM*
CCOC(=O)c1c(-c2ccc(Cl)cc2)cn2ccccc12	28.2µM*	1.8	56.3	0.1%	0.7%[46.1 µM]	11.0%
COc1ccccc1C(=O)COC(=O)CNS(=O)(=O)c1ccc(C)cc1	-1.4%	x	x	-23.6%	1.6%	0.7%
O=[N+]([O-])c1ccc(N/N=C/c2sc(N3CCOCC3)nc2-c2ccccc2)c(S(=O)(=O)Nc2ccc(Cl)cc2)c1	5.6%	x	x	-64.1%	-46.9%	3.55µM*
COc1ccccc1N1CC(C(=O)OCC(=O)c2ccc(F)cc2)CC1=O (stereo not drawn)	-6.1%[38.3 µM]	4.2	57.7	-2.5%	16.3%[46.1 µM]	-5.4%
CCOc1ccccc1CN1CCN(S(=O)(=O)c2ccccc2)CC1	x	-0.8	x	x	x	x
Cc1occc1C(=O)NN=C1C2CC3CC(C2)CC1C3	-1.3%	u	-100.0*	11.7%[10 µM]	-12.0%[46.1 µM]	-2.6%
O=c1c(O)c(-c2ccc(O)c(O)c2)oc2c(OC[C@H]3O[C@@H](O)[C@@H](O)[C@H](O)[C@@H]3O)c(O)cc(O)c12	x	x	x	-0.4%	x	x
CC(=O)N1CC[C@H]2CC(=O)CC[C@@]21C	7.2%	x	x	-15.9%[96.6 µM]	x	x
CCOC(=O)CSc1nc(=O)n2cc(C)ccc2n1	11.2%	x	x	-10.6%	0.3%	0.8%
CCC(/C=C1\Sc2ccc(OC)cc2N1CC)=C\c1sc2ccc(OC)cc2[n+]1CCCS(=O)(=O)[O-]	28.5%	x	x	-17.0%	-34.3%	u
CC(C)c1ccc(-c2c(C#N)c(N)nc(SCC(=O)N3CCCCC3)c2C#N)cc1	u	0.6	47.6	-44.0%	10µM*	-2.9%
CCCOc1ccc(/C(O)=C2/C(=O)C(=O)N(CCOC)C2c2cccnc2)cc1 (stereo not drawn)	11.2µM*	-12.0	13.2	-5.7%[0.074 µM]	u	0.5%
CCOC(=O)N1CC=C2C(C#N)=C(N)C(C#N)(C#N)[C@H](c3ccsc3)[C@H]2C1	-3.0%[38.3 µM]	2.0	-29.3	-25.2%	-7.2%[46.1 µM]	0.562µM*
Cc1nc(-c2ccc(S(=O)(=O)Oc3ccc(Cl)cc3Cl)s2)cs1	x	x	x	19.7%[10 µM]	59.5%	9.4%[9.22 µM]
CCCCC/C=C\C/C=C\CCCCCCCC(=O)NC(C)C(=O)O (stereo not drawn)	14.1%	x	x	-25.6%	x	x
O=C(O)COc1ccccc1C(Nc1cccnc1)c1cc(Cl)c2cccnc2c1O (stereo not drawn)	13.1%	x	x	-23.7%	1.9%	19.5%
Nc1ccccc1-c1n[nH]c(=S)s1	12.6µM*	x	x	-55.1%	u	14.5%
CCOC(=O)c1cc(-c2ccncc2)nc2c1c(C)nn2-c1ccccn1	18.7%[38.3 µM]	15.1	-100.0*	-0.5%[10 µM]	-6.5%[46.1 µM]	7.0%
COc1ccc2c(c1)C=C(CN1CCN(C3CCCC3)C(CCO)C1)CO2 (stereo not drawn)	28.6%	x	x	x	-9.6%	x
